UHRF1 binding – blocks human UHRF1 binding to methylated DNA; Q96T88; UHRF1 binding to methylated oligo, TR-FRET; inhibition, % at 4.4 µM; 370,000 tested, 0.75% active; AID 687016; in the data active = inhibition above about 21%;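 note: UHRF1 SRA domain binding a hemimethylated CpG hairpin DNA probe; 0% = median of test compound wells and 100% = reference inhibitor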
Target sequence (Q96T88 whole entry, looked up, the tested form may be a part): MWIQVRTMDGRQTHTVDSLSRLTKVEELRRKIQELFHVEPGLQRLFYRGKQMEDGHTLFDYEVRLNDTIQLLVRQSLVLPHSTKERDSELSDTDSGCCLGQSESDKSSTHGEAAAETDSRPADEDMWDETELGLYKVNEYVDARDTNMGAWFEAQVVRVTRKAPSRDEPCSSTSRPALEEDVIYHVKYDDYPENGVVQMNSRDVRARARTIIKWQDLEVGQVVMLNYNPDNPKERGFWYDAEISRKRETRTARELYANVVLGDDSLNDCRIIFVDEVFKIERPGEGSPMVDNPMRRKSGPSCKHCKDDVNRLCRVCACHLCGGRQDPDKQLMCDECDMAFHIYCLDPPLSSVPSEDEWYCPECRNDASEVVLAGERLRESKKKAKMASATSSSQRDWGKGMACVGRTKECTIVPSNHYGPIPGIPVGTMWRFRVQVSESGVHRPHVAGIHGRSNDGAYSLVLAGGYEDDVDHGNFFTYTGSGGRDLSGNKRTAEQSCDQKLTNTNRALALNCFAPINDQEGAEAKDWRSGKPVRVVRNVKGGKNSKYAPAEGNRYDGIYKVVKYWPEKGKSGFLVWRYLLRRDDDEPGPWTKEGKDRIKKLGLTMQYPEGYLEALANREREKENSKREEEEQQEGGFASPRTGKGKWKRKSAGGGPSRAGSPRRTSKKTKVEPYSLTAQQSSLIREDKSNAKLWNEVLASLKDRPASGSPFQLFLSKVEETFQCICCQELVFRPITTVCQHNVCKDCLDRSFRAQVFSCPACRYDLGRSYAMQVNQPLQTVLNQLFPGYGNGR
PRMT1 FP inh – blocks human protein arginine methyltransferase 1 | AID 652257 | recombinant PRMT1, activity-based probe fluorescence polarization | 370,000 tested, 1.3% active | Q99873 | inhibition, % at 2.79 µM;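 active = inhibition above about 21% made by adding two undisclosed values, limit read from the data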
LEDGF integ inh – blocks HIV-1 LEDGF/p75-dependent DNA integration; TR-FRET IN-LEDGF/p75 DNA integration, Eu/Cy5; inhibition, % at 3.7 µM; 370,000 tested, 0.64% active; AID 743269;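 active = inhibition above the screen-wide mean plus 3 SD, cut at about 13% in these data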;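 note: signal is the Cy5 over europium emission ratio at 671 and 618 nm; 0% = plate median of compound wells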
MBD2 DNA inh – MBD2-methylated oligo binding inhibition | Q9UBB5 | TR-FRET, MBD2 binding to methylated oligonucleotide | inhibition, % at 4.4 µM | 370,000 tested, 0.31% active; in the data active = inhibition above about 13%
The depositor's hits bear a star; ! = a repeat was not active. Hits are enriched below; roughly 2.5% of the tested compounds scored in any of these assays.

SMILES	UHRF1 binding	PRMT1 FP inh	LEDGF integ inh	MBD2 DNA inh
O=C(O)CCC(C(=O)O)n1c(O)c(C2=c3ccccc3=NC2=O)sc1=S (stereo not given)	7	23*	0	-12
CSc1ccc(CN(C)C(=O)C2CCN(C(=O)Nc3ccccc3)CC2)cc1	1	-1	2	3
COc1ccc(NC(=O)COC(=O)CCc2ccc(S(=O)(=O)N3CCOCC3)cc2)cc1Cl	95*	2	-3	5
COC(=O)c1ccc(Cl)c(NC(=O)CSc2nnc(-c3ccncc3)o2)c1	-2	-2	2	1
O=C(Cc1c(F)cccc1Cl)Nc1nccs1	0	-1	3	-4
CCNC(=O)/C=C1\NC(C)(C)Cc2c1ccc1ccccc21	22*	9	0	10
COc1ccc(C(=O)Cn2cnc3ccc(Cl)cc3c2=O)cc1F	1	1	2	0
C[C@H](NC(=O)[C@@H]1CSC2c3ccccc3C(=O)N21)C(=O)NCCc1ccccc1 (stereo not given in full)	3	13	-3	0
O=C(CSc1nnc(Cc2ccccc2)n1Cc1ccco1)NC1CCCC1	3	22*	4	2
Nn1cc(-c2ccccc2)nc1SCC(=O)Nc1cccc(S(N)(=O)=O)c1	2	3	-1	-3
O=Cc1cccc(OCc2cn(CC(=O)c3ccc(O)cc3)nn2)c1	24*	4	3	12
C[C@]1(CC/C(=C/CO)CO)[C@H](CO)CC[C@@]23COC(=O)C2=CCC[C@@H]31	1	-4	-3	0
O=C(CN1CCN(c2ccccn2)CC1)Nc1ccccc1	0	-2	-3	-3
O=S1(=O)c2ccccc2OC(COCc2ccccc2)CN1C1CC1 (stereo not given)	26*	1	2	7
COc1ccc(C(c2nnnn2-c2ccc(OC)cc2)N2CCN(C/C=C/c3ccccc3)CC2)cc1 (stereo not given)	-4	-5	2	-3
Cc1ccc(CN2C(=O)N/C(=C/c3ccc(-c4ccc(C(=O)O)cc4)o3)C2=O)cc1	16	13	8	4
COc1ccc(N=C2NC(=O)/C(=C\c3ccco3)S2)cc1	8	7	5	-2
CCOC(=O)c1sc2nc(C)nc(NCCc3ccccn3)c2c1C	69*	2	3	-6
C[C@H]1CN([C@@H](C)CO)C(=O)CCCn2nncc2CO[C@@H]1CN(C)S(=O)(=O)c1ccccc1	1	2	-4	2
CCCNS(=O)(=O)c1ccc(OCC(=O)Nc2ccc3c(c2)OCCO3)cc1	24*	-1	-2	5
COc1ccccc1N1C(=O)C=C(Sc2nc(C)cc(C)n2)C1=O	-5	24*	1	-6
O=C(CC1SC2=NCCN2C1=O)Nc1ccccc1 (stereo not given)	-4	-1	0	-6
O=C(O)Cn1c2c(c3ccccc31)CSc1ccc(Cl)cc1-2	-2	78*	2	-5
CC1(C(=O)NS(=O)(=O)c2ccccc2Cl)CCN1C(=O)Cc1cccs1 (stereo not given)	0	-7	5	-2
CCC(C)NC(=O)C(NS(=O)(=O)c1ccc2c(c1)c(=O)n(C)c(=O)n2C)c1ccccc1 (stereo not given)	-16	4	0	-4
SMILES	UHRF1 binding	PRMT1 FP inh	LEDGF integ inh	MBD2 DNA inh
Cc1cc(NC(=O)CSc2nc(CC(C)(C)C)nc3c2c(=O)n(C)c(=O)n3C)no1	22*	5	2	3
C=CCn1c(N2CCOCC2)nc2c1c(=O)[nH]c(=O)n2C	-1	-3	5	-1
O=C1C(Cl)=C(Nc2ccc3cn[nH]c3c2)C(=O)c2ccccc21	-8	43*	8	-13
Cn1ccc(/C=N/N=C2/NC(=O)CS2)n1	37*	0	2	-6
O=C(Cn1cc(SCc2ccccc2Cl)c2ccccc21)N1CCOCC1	24*	6	2	9
COc1cc(NC(=S)N2CCCC(CO)C2)cc(OC)c1 (stereo not given)	4	21*	-6	10
CC(C)(C)c1ccc(C(=O)NC(=S)N2CCCCCC2)cc1	-2	3	21*	-1
O=[N+]([O-])c1ccc(Cl)c(-c2ccc(/C=N/c3c(-c4ccco4)nc4ccccn34)o2)c1	-1	19	8	-6
O=C(CSc1ccccn1)Nc1ccc(N2CCOCC2)cc1	93*	2	3	-7
COC(=O)c1ccc2nc(-c3ccc(F)cc3)c(Cc3ccsc3)n2c1	24*	-1	4	6
N#Cc1ccc(S(=O)(=O)N2CCN(C(=O)c3cn(-c4ccccc4)nc3-c3cccnc3)CC2)cc1	0	-1	-2	0
